Measured values from PubChem BioAssay AID720519 (National Center for Advancing Translational Sciences (NCATS), 2013).
Results filed as inconclusive are left out. Active and inactive are the calls of the source. Calls follow the shape of the dose curve; as a rule, active = well fitted activation curve with a large enough effect; inconclusive = small, poorly fitted or top-dose-only effect; inactive = flat fitted curve, though single readings scatter.

assay: qHTS for Inhibitors of Cell Surface uPA Generation: Confirmatory Assay for Cherry-picked Compounds; details: cell surface uPA activity generation, qHTS confirmation; series mostly up to 115 µM; inhibition: at the top concentration; as to inhibition: 0% is about no effect
Procedure, shortened: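 RAW 264.7 cells at 4000/well, incubated overnight, then treated with compounds. After 24 h at 37 C, viability was read by ATPlite luminescence. An increase in signal indicates blocked uPA-dependent LF entry.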
Potency is read from the fitted curve at half-maximal effect.

Row | Structure (SMILES) | inhibition | Potency
1 | Cc1cccc(NC(=O)C2CCCN(S(=O)(=O)c3ccc4[nH]c(=O)ccc4c3)C2)c1 (centres undefined) | -1.87% (inactive) | –
2 | COc1ccc(C)cc1NC(=O)NNC(=O)C1CCC(C(C)(C)C)CC1 (centres undefined) | -3.28% (inactive) | –
3 | COc1ccccc1C(=O)NCCC(=O)NCC(c1ccc(F)cc1)N1CCOCC1 (centres undefined) | -2.36% (inactive) | –
4 | CC(C)c1ccc(SCc2noc(C(=O)NCC3CCCO3)c2C(=O)O)cc1 (centres undefined) | -0.491% (inactive) | –
5 | CCn1c(SC(C)C(=O)NC2CCCC2)nc2cc(S(N)(=O)=O)ccc21 (centres undefined) | 6.22% (inactive) | –
6 | Cc1ccc(C(=O)NC(=S)Nc2ccc3[nH]c(=O)[nH]c3c2)c(C)c1 | -1.36% (inactive) | –
7 | O=C1N[C@@H](Cc2c[nH]c3ccccc23)C(=O)N[C@H]1Cc1ccccc1 | 1.15% (inactive) | –
8 | CC(=O)Nc1c2c(nn1-c1cccc(C)c1)CSC2 | -0.352% (inactive) | –
9 | NC(=O)c1ccc(NC(=O)CN2CCN(S(=O)(=O)c3ccc4ccccc4c3)CC2)cc1 | 1.49% (inactive) | –
10 | Cc1ccc(-c2nc(CS(=O)(=O)CC(=O)NCc3cccc(F)c3)c(C)o2)cc1 | 0.286% (inactive) | –
11 | COc1ccc(Cc2nnc(Nc3ccc(C)cc3)o2)cc1OC | -0.266% (inactive) | –
12 | COC(=O)/C(C#N)=C/c1c(N2CCN(c3ccccc3)CC2)nc2c(C)cccn2c1=O | -2.02% (inactive) | –
13 | CC(C)C1Oc2ccccc2N(CC(=O)NC2CCCCC2)C1=O (centres undefined) | – | 32.9 µM (active)
14 | O=C(/C=C/c1ccc(O)c(O)c1)O[C@@H]1C[C@](O)(C(=O)O)C[C@@H](O)[C@H]1O | -1.49% (inactive) | –
15 | O=C(NCC1CCCO1)c1c(O)c2cccc3c2n(c1=O)CCC3 (centres undefined) | -3.48% (inactive) | –
16 | Cc1ccc(C)c(N2N=C(C(=O)N(CC(C)C)c3c(N)n(Cc4ccccc4)c(=O)[nH]c3=O)CCC2=O)c1 | -1.48% (inactive) | –
17 | Cc1ccc(-n2cccc2C(=O)NS(=O)(=O)c2ccc(C)cc2)cc1 | 0.439% (inactive) | –
18 | CCOc1ccc(C(=O)NCCO)cc1 | -1.33% (inactive) | –
19 | CN(c1ccccc1)S(=O)(=O)c1ccc(C(=O)Nc2nnc(C3CC3)o2)cc1 | -2.74% (inactive) | –
20 | C=CCOC(=O)C1=C(C)NC(C)=C(C(=O)OCC=C)C1c1cn(-c2ccccc2)nc1-c1ccco1 | 2.24% (inactive) | –

Row | Structure (SMILES) | inhibition | Potency
21 | O=C(CCN1CCN(c2ccccc2F)CC1)Nc1ccc(F)cc1 | -3.33% (inactive) | –
22 | CSCC[C@H](NC(=O)[C@H](Cc1ccccc1)n1c(=O)[nH]c2ccccc2c1=O)C(=O)N1CCC[C@H]1C(=O)O | -1.26% (inactive) | –
23 | Cc1ccc2c(c1)N(CC(=O)NCCCc1ccccc1)C(=O)c1cccnc1O2 | 5.78% (inactive) | –
24 | O=S(=O)(NCCc1ccccc1F)c1cccc(S(=O)(=O)N2CCOCC2)c1 | -3.02% (inactive) | –
25 | CCN(C1CCS(=O)(=O)C1)S(=O)(=O)c1ccc2ccccc2c1 (centres undefined) | -1.14% (inactive) | –
26 | CS(=O)(=O)Nc1cccc(C2=NN(S(=O)(=O)c3ccccc3)C(c3ccco3)C2)c1 (centres undefined) | -1.68% (inactive) | –
27 | CC1CCCCN1C(=O)CSc1nc2ncccc2[nH]1 (centres undefined) | -2.7% (inactive) | –
28 | CCCCn1c(SCC(=O)Nc2cc(C(F)(F)F)ccc2Cl)nnc1C(CC)N(C)C (centres undefined) | – | 52.1 µM (active)
29 | CCOC(=O)N1CCc2c(sc3nc4n(c(=O)c23)N=C(C)CS4)C1 | -1.91% (inactive) | –
30 | Cn1cccc1Cc1nnc(SCC(=O)Nc2ccc3c(c2)OCCO3)n1-c1ccc(F)cc1 | -1.98% (inactive) | –
31 | CCCCNC(=O)C1CCN(S(=O)(=O)c2c(C)noc2/C=C\c2ccc(OC)cc2)CC1 | -1.64% (inactive) | –
32 | CC(=O)Nc1ccc(NC(=O)CCCCCN2C(=O)c3ccccc3C2=O)cc1 | -1.19% (inactive) | –
33 | O=C(c1ccccn1)C1CCCN(Cc2cn[nH]c2-c2cc3ccccc3o2)C1 (centres undefined) | -2.58% (inactive) | –
34 | COc1cc(C2/C(=C(\O)c3ccc4c(c3)CC(C)O4)C(=O)C(=O)N2CC2CCCO2)cc(OC)c1OC (centres undefined) | -1.4% (inactive) | –
35 | COc1ccc(NS(=O)(=O)c2cc(NS(=O)(=O)c3cc(C(=O)O)ccc3OC)ccc2C)cc1 | -0.471% (inactive) | –
36 | O=S(=O)(/N=C(/c1ccccc1)N1CCOCC1)c1ccc(F)cc1F | -0.111% (inactive) | –
37 | CC1CCCN(S(=O)(=O)c2cccc([N+](=O)[O-])c2)C1 (centres undefined) | 0.952% (inactive) | –
38 | O=C(NCc1ccccn1)C1CCN(C(=O)c2cc3sccc3n2Cc2ccc(F)cc2)CC1 | -2.71% (inactive) | –
39 | Cc1oc2c(Cl)c(Cl)c(O)c(CN(C)C)c2c1C(=O)c1ccc(Cl)cc1 | 4.02% (inactive) | –
